Consider nine molecules from PubChem BioAssay (NCI).

Each structure is given as a SMILES string. About 83,000 compounds went through this panel and 20% of them were active in at least one assay; those are over-represented in the sample as a whole.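 Method: cells in 96-well plates; compound added at one concentration; 48 h incubation; percent growth measured; values under 10 scored active.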 Values without a mark were called inactive. The source made the active and inactive calls.

Test systems include K-562 leukemia; MALME-3M melanoma; MDA-MB-231 breast; RXF 393 renal; SF-268 CNS; SF-295 CNS; SF-539 CNS; UACC-257 melanoma; M14 melanoma; HCT-15 colon; HT29 colon; SNB-75 CNS; U251 CNS; PC-3 prostate; SK-MEL-5 melanoma; UACC-62 melanoma; LOX IMVI melanoma; SK-MEL-28 melanoma; SK-MEL-2 melanoma; SNB-19 CNS.
Holding throughout (assay): NCI-60 one-dose screen, 48 h (100 = growth as untreated, 0 = no growth, -100 = all killed)
What all share (conditions): 10 µM

With `COc1ccc(/C=C2/CN(CCC#N)C/C(=C\c3ccc(OC)cc3)C2=O)cc1`, the growth was 1.95% (active) with K-562 leukemia; -44.7% (active) in the assay on MALME-3M melanoma; -25.4% (active) in the assay on MDA-MB-231 breast; -63% (active) in the assay on RXF 393 renal; 0.448% (active) in the assay on SF-268 CNS; -32.7% (active) in the assay with SF-295 CNS. In addition, the growth in the assay with SF-539 CNS was 9.73% (active); in the assay with UACC-257 melanoma it was 17.4%; with M14 melanoma it was 0.654% (active); in the assay on HCT-15 colon it was 0.438% (active); in the assay on HT29 colon, -37.6% (active); in the assay with SNB-75 CNS it was 51.4%. Further, the growth in the assay with U251 CNS is -28.3% (active); in the assay with PC-3 prostate, -11.7% (active); in the assay on SK-MEL-5 melanoma, -0.858% (active); in the assay on UACC-62 melanoma, -27.5% (active); in the assay on LOX IMVI melanoma, -53.7% (active); with SK-MEL-28 melanoma, 6.16% (active). Further, the growth in the assay on SK-MEL-2 melanoma was 57.3%.

Consider `C[C@]12CC[C@@H]3c4ccc(O)cc4C[C@@H](O)[C@H]3[C@@H]1CC[C@@H]2O`, for which the growth was 105% in the assay with K-562 leukemia; 102% with MALME-3M melanoma; 107% with MDA-MB-231 breast; 110% in the assay with RXF 393 renal; 109% with SF-268 CNS; 112% with SF-295 CNS. Further, the growth in the assay on SF-539 CNS is 96.5%; in the assay with UACC-257 melanoma, 88.6%; in the assay with M14 melanoma it was 105%; in the assay with HCT-15 colon, 102%; in the assay on HT29 colon, 102%; in the assay with SNB-75 CNS, 87.8%. The growth with U251 CNS was 96.1%; with PC-3 prostate, 90.2%; in the assay on SK-MEL-5 melanoma, 96%; in the assay on UACC-62 melanoma, 97.1%; in the assay on LOX IMVI melanoma, 97.3%; in the assay on SK-MEL-28 melanoma, 117%. The growth with SK-MEL-2 melanoma is 110%.

Turning to `Nc1nc(N)c2c(ccc3nccc32)[nH]1`, the growth was 16.6% in the assay on K-562 leukemia; 58.7% in the assay with MALME-3M melanoma; 73.5% in the assay with MDA-MB-231 breast; 56.5% in the assay on RXF 393 renal; 46.6% with SF-268 CNS; 34.4% in the assay with SF-295 CNS. The growth in the assay with SF-539 CNS was 57.9%; in the assay on UACC-257 melanoma, -9.73% (active); in the assay on M14 melanoma it was 28.7%; in the assay on HCT-15 colon, 46.9%; with HT29 colon it was 27%; in the assay on SNB-75 CNS, 79.2%. For the same molecule, the growth in the assay with SNB-19 CNS is 62.4%; in the assay with U251 CNS, 36%; in the assay with PC-3 prostate, 7.39% (active); in the assay with SK-MEL-5 melanoma, 41.2%; in the assay on LOX IMVI melanoma it was 23%; with SK-MEL-28 melanoma, 83.4%. Besides, the growth in the assay on SK-MEL-2 melanoma is 57.6%.

As for `CC1(C)OC2=C(CC1Br)C(=O)C(=O)c1ccccc12` (stereo not given), the growth was -5.94% (active) in the assay with K-562 leukemia; -90.9% (active) with MALME-3M melanoma; -25.1% (active) in the assay on MDA-MB-231 breast; -97.9% (active) in the assay on RXF 393 renal; -87.6% (active) with SF-268 CNS; -84.5% (active) in the assay on SF-295 CNS. Moreover, the growth in the assay on SF-539 CNS is -82% (active); in the assay on UACC-257 melanoma, -89.3% (active); in the assay on M14 melanoma it was -91.2% (active); in the assay with HCT-15 colon, -58.5% (active); with HT29 colon, -11.7% (active); with SNB-75 CNS, 11.1%. For the same molecule, the growth is -19% (active) with SNB-19 CNS; -73.7% (active) in the assay with U251 CNS; -16.8% (active) with PC-3 prostate; -99.7% (active) with SK-MEL-5 melanoma; -77.3% (active) with LOX IMVI melanoma; -42.9% (active) in the assay on SK-MEL-2 melanoma.

As to `CC(C)C[C@H](NC(=O)[C@H](Cc1cccc2ccccc12)NS(=O)(=O)c1cccc2cccnc12)B(O)O`, the growth with K-562 leukemia is -17.7% (active); in the assay on MALME-3M melanoma, -76.9% (active); with MDA-MB-231 breast it was -4.94% (active); with RXF 393 renal it was 15.9%; with SF-268 CNS, 0.092% (active); in the assay with SF-295 CNS, -70.5% (active). In addition, the growth was -34.1% (active) in the assay on SF-539 CNS; 15.4% in the assay on UACC-257 melanoma; -47.4% (active) in the assay on M14 melanoma; -65.8% (active) in the assay with HCT-15 colon; -56.6% (active) in the assay on HT29 colon; -51.9% (active) in the assay with SNB-75 CNS. The growth in the assay with SNB-19 CNS is 8.26% (active); in the assay on PC-3 prostate it was -23.2% (active); in the assay on SK-MEL-5 melanoma, -85.8% (active); with UACC-62 melanoma it was -50.9% (active); with LOX IMVI melanoma, -78.7% (active); in the assay on SK-MEL-2 melanoma, -41.2% (active).

For the molecule `S=C1SCC(c2ccccc2)S1` (stereo not given), the growth was 106% with K-562 leukemia; 118% in the assay on MALME-3M melanoma; 107% in the assay on MDA-MB-231 breast; 105% in the assay on RXF 393 renal; 111% in the assay with SF-268 CNS; 117% with SF-295 CNS. The growth was 95.7% in the assay with SF-539 CNS; 89.6% in the assay on UACC-257 melanoma; 113% in the assay with M14 melanoma; 100% with HCT-15 colon; 103% with HT29 colon; 92.2% in the assay on SNB-75 CNS. In addition, the growth with SNB-19 CNS was 97.8%; in the assay on PC-3 prostate, 99.7%; in the assay with SK-MEL-5 melanoma, 103%; with UACC-62 melanoma it was 100%; in the assay with LOX IMVI melanoma it was 103%; with SK-MEL-28 melanoma, 103%.

On to `CN(C)CCN1C(=O)c2cccc3c(-c4ccc5ncn(C6CCCCC6)c5c4)ccc(c23)C1=O`, for which the growth in the assay on K-562 leukemia is 6.76% (active); with MALME-3M melanoma, 30.8%; with MDA-MB-231 breast, 33.6%; in the assay with RXF 393 renal, 26.3%; in the assay on SF-268 CNS, 35.8%; in the assay with SF-295 CNS, 23.1%. The growth with SF-539 CNS is 31.9%; with UACC-257 melanoma, 23.1%; in the assay with M14 melanoma, 30.2%; in the assay with HCT-15 colon, 12.5%; in the assay on HT29 colon, 7.45% (active); in the assay on SNB-75 CNS, 40.1%. The growth is 23.3% in the assay with SNB-19 CNS; 22% with PC-3 prostate; 21.4% in the assay with SK-MEL-5 melanoma; 24.6% with UACC-62 melanoma; 13.8% with LOX IMVI melanoma; 47.2% in the assay on SK-MEL-28 melanoma.

Regarding `FC(F)(F)c1ccc(-c2cnc(Cl)nc2N2CCC3(CC2)OCCO3)cc1`, the growth in the assay with K-562 leukemia was 93.2%; in the assay with MALME-3M melanoma, 78.4%; in the assay on MDA-MB-231 breast, 102%; in the assay on RXF 393 renal, 105%; with SF-268 CNS it was 93.5%; with SF-295 CNS, 89.7%. Also, the growth with SF-539 CNS is 99.3%; in the assay with UACC-257 melanoma, 106%; in the assay on M14 melanoma, 96.6%; in the assay on HCT-15 colon, 93.6%; in the assay on HT29 colon, 96.9%; in the assay on SNB-75 CNS, 93.8%. Also, the growth with SNB-19 CNS was 102%; in the assay on PC-3 prostate, 87.2%; with SK-MEL-5 melanoma, 93.8%; in the assay on UACC-62 melanoma, 96.8%; in the assay with LOX IMVI melanoma, 90.4%; with SK-MEL-28 melanoma, 102%.

On to `CCCCCCc1cc(N=Nc2ccc(S(=O)(=O)Nc3cc(C)nc(C)n3)cc2)c(O)cc1O`, for which the growth with K-562 leukemia is 93.8%; in the assay on MALME-3M melanoma, 93.1%; with MDA-MB-231 breast it was 111%; in the assay on RXF 393 renal, 118%; with SF-268 CNS, 110%; with SF-295 CNS, 98.7%. In addition, the growth in the assay on SF-539 CNS is 97.1%; in the assay with UACC-257 melanoma, 102%; in the assay with M14 melanoma, 94.2%; in the assay on HCT-15 colon it was 103%; in the assay on HT29 colon, 95.6%; in the assay with SNB-75 CNS, 91.8%. Besides, the growth with SNB-19 CNS was 103%; with PC-3 prostate, 96.2%; in the assay on SK-MEL-5 melanoma, 98.9%; with UACC-62 melanoma, 105%; with LOX IMVI melanoma, 96.2%; in the assay with SK-MEL-2 melanoma, 90.5%.
